Source: PubChem BioAssay
M1 ag parental – nonselective activator or artifact in parental CHO-K1 cells. activation, % at 3 µM. 0.48% of 360,000 active. Fluo-8 calcium fluorescence; scaled to maximal ATP response, vehicle zero; in the data active means activation above about 15%;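 further: untransfected CHO-K1 host cells lacking M1 receptor as counterscreen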
CHRM1 antagonist – blocks human M1 muscarinic receptor | CHO-K1 hM1, Fluo-8 calcium fluorescence, ACh EC80 antagonist | inhibition, % at 3 µM | 1.3% of 360,000 active | AID 588852;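 active means percent inhibition above its own plate's cutoff, namely the mean of that plate's compound wells plus 3 SD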;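 further: peak over basal fluorescence ratio during 140 s after agonist addition; 0% = ACh EC80 plus DMSO and 100% = DMSO alone without agonist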
Target sequence (P11229 whole entry, looked up): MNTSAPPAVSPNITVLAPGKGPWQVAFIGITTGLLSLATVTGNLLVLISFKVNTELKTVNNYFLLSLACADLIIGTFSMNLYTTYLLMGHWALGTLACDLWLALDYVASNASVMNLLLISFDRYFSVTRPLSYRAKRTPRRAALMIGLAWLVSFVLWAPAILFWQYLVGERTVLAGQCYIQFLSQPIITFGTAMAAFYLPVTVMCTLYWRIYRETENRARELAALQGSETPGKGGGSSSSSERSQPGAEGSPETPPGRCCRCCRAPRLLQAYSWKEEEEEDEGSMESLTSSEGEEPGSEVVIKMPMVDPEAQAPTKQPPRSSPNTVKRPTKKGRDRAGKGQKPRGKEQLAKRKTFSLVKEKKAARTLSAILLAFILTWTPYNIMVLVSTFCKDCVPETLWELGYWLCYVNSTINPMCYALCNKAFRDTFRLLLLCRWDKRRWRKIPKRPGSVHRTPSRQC
CHO-K1 Ca PAM – counter-screen for M1 PAMs: effect in parental CHO-K1 cells | ATP EC20, Fluo-8 calcium fluorescence; 0% at ATP EC20, 100% at ATP max | activation, % at 3 µM | 0.02% of 360,000 active;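 active means activation above the run cutoff, the mean activation of all test compounds plus 3 SD, cut at about 40% in these data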;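 further: peak over basal fluorescence ratio in a 140 s read after ATP addition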
CHRM1 PAM – human CHRM1 positive allosteric modulation | P11229 | CHO-K1 hM1, Fluo-8 calcium fluorescence, ACh EC20; 0% = ACh EC20, 100% = maximal ACh | activation, % at 3 µM | 0.088% of 360,000 active | AID 588819; in the data active means activation above about 19%, passing the limit was not always enough
CHO-K1 Ca antag – M1 antagonist counterscreen hit in parental CHO-K1 cells; inhibition, % at 3 µM; AID 602250; 0.6% of 360,000 active; ATP-induced calcium, Fluo-8 fluorescence;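 active means inhibition above a per-plate cutoff, the plate's mean sample inhibition plus 3 SD, cut at about 24% in these data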;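 further: 0% = DMSO plus EC80 ATP and 100% = DMSO alone without ATP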
M1 ag – human M1 muscarinic receptor agonism; P11229; CHO-K1 hM1, Fluo-8 calcium fluorescence, agonist mode; 0% DMSO, 100% acetylcholine EC100; activation, % at 3 µM; 0.33% of 360,000 active; AID 588814;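 active means activation above the run's mean compound activation plus 3 SD, cut at about 16% in these data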;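 further: peak over basal fluorescence ratio within a 140 s kinetic read after compound addition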
Starred values were filed as active, the others as inactive. Most compounds without a hit are left out; they make up all but 2.3% or so of the library.

SMILES | M1 ag parental | CHRM1 antagonist | CHO-K1 Ca PAM | CHRM1 PAM | CHO-K1 Ca antag | M1 ag
Cc1occc1C(=O)N1CCCC(CCC(=O)NCc2ccc(F)c(F)c2)C1 (centres undefined) | 1 | -6 | 11 | 11 | -13 | -6
COc1ccc(CN2C(=O)c3ccccc3C2=O)cc1C(=O)N(C)CC(=O)Nc1ccc(F)cc1 | 2 | -2 | -1 | 2 | -3 | -2
Cc1ccc(N(C(=O)c2ccco2)C2C=CS(=O)(=O)C2)cc1 (centres undefined) | 1 | -6 | 17 | 11 | -5 | -7
CC1CCCC(C)N1CCOc1cc(N)ccc1C#N (centres undefined) | 0 | -3 | 15 | 1 | -12 | -7
O=C(NCc1cccnc1)C1CCN(S(=O)(=O)c2cc(Cl)ccc2Cl)CC1 | 4 | -12 | 15 | 9 | -2 | -4
CCCC(C)Sc1nc2c([nH]1)c(=S)n(C)c(=O)n2C (centres undefined) | 1 | -12 | 22 | -1 | -14 | -2
CCOc1ccc(C(=O)NCC(=O)OCc2nnc(-c3ccccc3)o2)cc1OCC | 1 | -6 | 8 | 9 | -8 | -2
O=C(CN1CCOCC1)N1c2ccccc2Sc2ccc(Cl)cc21 | 2 | 20 | 24 | -17 | -12 | -8
CCn1nc(C)c(/C=N/NC(=O)c2ccc3c(c2)c(C)c(C)n3Cc2ccccc2)c1C | 0 | -10 | 17 | 1 | -7 | -5
COc1ccc(CNCCC(c2ccc(OC(C)C)cc2)C(C)C)cc1OC (centres undefined) | 7 | 16 | 18 | -17 | -35 | -9
C[C@H]1c2cccc(O)c2C(O)=C2C(=O)[C@]3(O)C(O)=C(C(N)=O)C(=O)[C@@H](N(C)C)[C@@H]3[C@@H](O)[C@@H]21 | 0 | -5 | -11 | -12 | 13 | 25*
NC(=O)CC(NC(=O)Cc1ccc(Cl)cc1)c1ccc(NC2CCN(Cc3ccccc3)CC2)c([N+](=O)[O-])c1 (centres undefined) | 0 | 27 | -2 | -27 | 2 | -11
Cc1ccc(CS(=O)(=O)c2cn(CC(=O)Nc3ccon3)c3ccccc23)cc1 | 19* | 1 | -1 | 3 | 7 | -1
O=C(COC(=O)c1cc(=O)[nH]c2ccccc12)c1cccs1 | 0 | 3 | -19 | 1 | 30* | 0
COc1cc(S(=O)(=O)N(Cc2cccs2)CC2CCCO2)ccc1-n1cnnn1 (centres undefined) | 1 | -2 | 4 | -1 | 1 | -11
CCOC(=O)/C(=C/C=C1\Sc2cc(C)c(C)cc2N1CC)C(C)=O | 22* | 33* | -20 | -16 | 20 | 51*
Cc1cc(NC(=O)c2ccc3c(c2)C(=O)N(C2CCCCC2)C3=O)no1 | 0 | -7 | 13 | 5 | -10 | -2
C=C(C)CN(CC)C(=O)COc1ccc(S(=O)(=O)Nc2ccc(OC)cc2)cc1 | 8 | 0 | 9 | 3 | -2 | 21*
O=C(CN1CCN(c2ccccn2)CC1)N1c2ccccc2Sc2ccc(C(F)(F)F)cc21 | 0 | 31* | 6 | -27 | 14 | -7
CC(C)C(OC(=O)CN1C(=O)COc2ccccc21)C(=O)NC1CCCCC1 (centres undefined) | 1 | -14 | 13 | 13 | -21 | -2
COCCCNCCCCOc1ccc(OCc2ccccc2)cc1 | 5 | 5 | 1 | -4 | 5 | -8
O=C(c1ccc2nc[nH]c2c1)N1CCN(c2ncc(C(F)(F)F)cc2Cl)CC1 | 2 | 1 | -13 | 26* | -1 | 11
CCc1ccc(NC(=O)CSc2nc3ccccc3c(=O)n2CCCC(=O)N2CCCC2)cc1 | 0 | -6 | -4 | 10 | 25* | 1
Nc1ccc(N2CCN(c3cccc(Cl)c3)CC2)cc1 | 3 | -6 | 24 | -1 | -5 | -11
COc1ccccc1CN1C[C@@H]2C[C@@H](c3[nH]c4c(C)cccc4c3C)N3CCC[C@@]23C1=O | 15* | -10 | 31 | 10 | -24 | 1
Cc1ccc(S(=O)(=O)NC2=NCN(C3CCN(Cc4ccccc4)CC3)CN2)cc1 | 0 | 29* | 13 | -16 | -10 | -5
CC(OC(=O)CCCN=C1NS(=O)(=O)c2ccccc21)C(=O)c1ccccc1 (centres undefined) | 16* | 5 | 6 | -3 | -4 | 19*
O=C1COc2ccc(S(=O)(=O)CCC(=O)N3CCN(c4cccc(C(F)(F)F)c4)CC3)cc2N1 | 17* | 32 | 7 | -9 | 17 | 3
